This is an account of results in PubChem BioAssay.

Unmarked numbers belong to inactive results.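 Rule for the calls: active = viability at or below 10% of carrier control in both of two separate runs; inconclusive = viability at or below 10% in only one of the two runs; inactive = the rest.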

This assay is described as follows: SK-BR-3 cell growth inhibitors, pilot screen, 24 h, human (AID 572).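 Note: compound exposure lasted between 18 and 24 h rather than exactly 24 h; 100% = carrier-treated control wells.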 To be noted: SK-BR-3 viability, CellTiter-Glo luminescence, at 10 µM, stronger effect = lower value.
By viability is commonly meant a read-out of living cells in per cent, often relative to untreated cells. `Cn1c2c(c(=O)[nH]c1=O)C(NC(=O)c1ccco1)(C(F)(F)F)C(=O)N2` (stereo unspecified): the viability was 112%.

For the compound `c1ccc(CSCc2cn3ccsc3n2)cc1`, the viability was 93.5%.

With `CCCn1c(SCC(=O)Nc2cc(C)on2)nc2c1c(=O)n(C)c(=O)n2C`, the viability was 100%.

For `CCN(CC)C(=O)C1CCC(CNS(=O)(=O)c2cccc3cccnc23)CC1` (stereo unspecified), the viability is 92%.

For `CC(C)OC(=O)CSc1nnnn1-c1ccc2c(c1)OCCO2`, the viability was 99.5%.

With `Cc1ccc(OCC(=O)N2CCN(C(=O)CCC3CCCC3)CC2)cc1`, the viability is 104%.

`CC1(C)CC(=O)C(C=Nc2ccncc2)=C(O)C1`: the viability was 96.5%.

With `CCCCN(CC)S(=O)(=O)N1CCC(C(=O)NCc2ccc(F)cc2)CC1`, the viability is 97%.

Take `CCOC(=O)C1(C(=O)OCC)C(c2ccccc2)CC(O)N1C(C)=O` (stereo unspecified): the viability is 116%.

On to `CCOc1ccccc1N(C(=O)c1ccco1)C(C(=O)NC1CCCC1)c1cccnc1` (stereo unspecified), for which the viability is 84%.

On to `Cc1ccc(CNC(=O)C2CC(=O)OC23CCCC3)c(C)c1` (stereo unspecified), for which the viability was 86%.

`Cc1ccc(-c2nnc(-c3ccc(Br)cc3)o2)o1`: the viability was 100%.

Take `COC(=O)CSc1nc2sc3c(c2c(=O)n1C1CCCCC1)CCN(C)C3`: the viability is 102%.

`CCOC(=O)Cc1csc(NC(=O)CSc2nnc(C(C)C)n2CC)n1`: the viability is 126%.

Take `CCOC(=O)Cn1nnnc1CN(Cc1ccc(OC)cc1)Cc1cc2cc(C)cc(C)c2[nH]c1=O`: the viability is 95%.

As for `CC(=O)CCc1ccc(OCCCCn2cncn2)cc1`, the viability is 113%.
